# Experimental data taken from ChEMBL document CHEMBL4513216, “Probing the Open Global Health Chemical Diversity Library for Multistage-Active Starting Points for Next-Generation Antimalarials” (ACS Infect Dis, 2020).
# The campaign covered roughly 69,000 compounds. About 8,600 (12%) showed an effect of 50% or more. This excerpt belongs to a sample that is enriched for strong results.
# Tested on: Plasmodium berghei
# Assay: Screen against P. berghei liver stage (PbLuc), transformed with Luciferase, at 10uM
# Type: functional, HepG2
# Details: tested at 10 uM
row,Compound,INHIBITION
1,CCN(C1CCN(Cc2ncc(C(C)(C)C)o2)CC1)S(C)(=O)=O,50.8%
2,CC[C@@H](Cn1ncc2ccccc2c1=O)NC(=O)c1ccco1,34.1%
3,COCCN(Cc1nc2c(cnn2C)c(=O)[nH]1)C(C)COC (stereo unspecified),-7.35%
4,Cc1cnc(CN2CC=C(c3c[nH]c4ncccc34)CC2)o1,44.9%
5,Cc1nnc2n1CCN(C(C(N)=O)c1ccc(F)cc1)C2 (stereo unspecified),25.8%
6,CN(Cc1ccccc1)C(=O)CSc1ccc2c(c1)OCCO2,73.1%
7,CCNc1cc2c(nn1)CCN(C(=O)Cc1ccc(C)nc1)C2,-42.1%
8,CCO[C@H]1CN(C(=O)c2ccnnc2)[C@@H]2COC[C@H]12,13.6%
9,c1cncc(C2CC3(CCN(c4cnccn4)CC3)c3ccccc32)c1 (stereo unspecified),54.1%
10,CSCc1ccc(C(=O)NCCCNc2ccc(C(F)(F)F)cn2)cc1,60.95%
11,CN1CCN(C(=O)c2ccc(Cn3cc(Br)cn3)cc2)CC1,30.7%
12,CN(C)CCCNC(=O)c1cc(Cl)ccc1Cl,4.93%
13,CC1CCN(CCCNS(=O)(=O)c2cccc(F)c2)CC1,-14.9%
14,Cc1cc(C)c2nc(C)cc(C(=O)N3CC(O)CO3)c2c1 (stereo unspecified),22.6%
15,CC1CCN(C(=O)CSCCN2CCOCC2)CC1,85.6%
16,O=C(C1CCC1)N1CCCC(c2ccnc(Nc3cnccn3)n2)C1 (stereo unspecified),-14.1%
17,CCn1nnc2c1C(COC)CN(Cc1ccsc1)C2 (stereo unspecified),21%
18,Cc1ccc(C)c(-n2ncc(C(=O)N(C)CCc3ccccn3)c2N)c1,-3.33%
19,CCN(C)C(=O)CCC(=O)c1cccs1,40.2%

row,Compound,INHIBITION
1,O=C(O)c1ccc(C2CCCN(Cc3ccc(-c4cc[nH]n4)o3)C2)cc1 (stereo unspecified),-10.4%
2,Nc1nc2nc(C3CCCN(C(=O)c4cnccn4)C3)ccc2s1 (stereo unspecified),26.8%
3,Cc1cc(NCCS(C)(=O)=O)nc2cc3c(cc12)CCC3,41.5%
4,COCCN1CCC(CN(CC2CCCO2)C(=O)Cn2cccn2)CC1 (stereo unspecified),15.4%
5,Cc1cc(CN2CCN(C(=O)NC(C)c3cccnc3)CC2)no1 (stereo unspecified),7.15%
6,Cc1cc(C)c(C(=O)N(C)CCN(C)C(=O)OC(C)(C)C)[nH]1,11.4%
7,Cc1cccnc1NC(=O)c1ccc(F)c(S(=O)(=O)N2CCC2)c1,13.3%
8,CC(=O)N1CCC(CCc2ccnc(NC(=O)c3ccccn3)c2)CC1,21.95%
9,O=C(c1ccccc1)N1C[C@H]2CCC[C@@]2(COCc2ccncc2)C1,-4.88%
10,Cc1nc2c(c(NCc3ccc(-c4ccccn4)s3)n1)CCNCC2,32.2%
11,CCN(CC)C(=O)[C@@H]1C[C@@H](n2cc(-c3cccc(OC)c3)nn2)CN1,53.3%
12,CC[C@H]1N(C)CCC[C@]12CCC(=O)N2Cc1ccncc1,43.2%
13,CCc1ccc(CN2CC[C@H]3C[C@H](c4nnc(C)[nH]4)O[C@@H]3C2)o1,-11.5%
14,COc1ccc(F)c(CN2CCC(c3cc(O)nc(C)n3)C2)c1 (stereo unspecified),50.6%
15,COC(=O)c1cc(OCC2CCC2)cc(C(=O)NCC(C)(C)O)c1,40.2%
16,O=C(NCCCN1CCOCC1)c1cc(-c2ccccc2)[nH]n1,-14.3%
17,NC(=O)c1c[nH]nc1NCc1ccc2c(c1)OCO2,4.35%
18,CC(=O)N1CCc2cc(C(=O)O)c(-c3ccsc3)nc2CC1,11.3%
19,NC(=O)c1cccc2nc([C@H]3CCN(Cc4ccccn4)C3)[nH]c12,66.6%

row,Compound,INHIBITION
1,CC(NC(=O)Cc1cccs1)c1nnc2n1CCC2 (stereo unspecified),-12.2%
2,Cc1noc(C)c1CN(C)C(=O)NC(C)c1cccs1 (stereo unspecified),-55.1%
3,O=c1[nH]cnc2[nH]c(N3CCOCC3)nc12,31.8%
4,COCCN1CCN(C=C2NN=C(c3occc3C)O2)CC1,43.4%
5,CCn1cc(CN2CCC(O)(Cn3ccc4ncccc43)CC2)cn1,38.8%
6,COCc1nc(C(=O)N2CCCC(n3nc(C)nc3C)C2)cs1 (stereo unspecified),26.4%
7,Cc1ncccc1Oc1ncnc(N2CCC3(CCCO3)CC2)c1C,-5.12%
8,CC(=O)N1CCN(C(=O)c2cc(-n3cnnn3)ccc2Cl)CC1,6.32%
9,Cc1nc(C)c(C(=O)N2CCc3nnc(C4CCCCN4C)n3CC2)s1 (stereo unspecified),-12.4%
10,CCc1ncc2c(n1)CN(Cc1nc3c(F)cccc3[nH]1)CC2,52.8%
11,Cc1noc(NC(=O)c2ccc(Br)o2)n1,31.9%
12,CCOCC1CN(Cc2csc(C)n2)Cc2nccn2C1 (stereo unspecified),1.9%
13,O=C(CO)N1CCC(c2ccnc(Nc3cc(C(F)(F)F)ccn3)n2)C1 (stereo unspecified),20.2%
14,Cc1ccc(C2CN(c3nnc(C(F)F)s3)CCO2)c(C)c1 (stereo unspecified),57.4%
15,Oc1cc(C2CCCN(Cc3cccs3)C2)nc(-c2ccccn2)n1 (stereo unspecified),81.5%
16,O=C(COC1CCCC1)Nc1ncn(CC(=O)N2CCCCCC2)n1,8.75%
17,Cn1ccnc1CNC(=O)CC1CCCCO1 (stereo unspecified),19.25%
18,COc1ccc(CN2C[C@@H]3C[C@H](C(=O)Nc4cccnc4)[C@H](C2)O3)cc1,28.7%
